A short description of test [1]: ATG_ISRE_CIS: Attagene CIS-FACTORIAL HepG2 Assay for human Interferon Regulatory Factor 1 (IRF1) binding to an Interferon-Stimulated Response Element (ISRE) (AID 2282948). The settings on record: HepG2 ISRE cis-reporter (Attagene), mRNA transcription readout; actives raise or lower the signal. In a few lines: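 Endogenous transcription factor activity read as reporter transcript abundance via RT-PCR and capillary electrophoresis. HepG2 cells transiently transfected, 24 h chemical exposure. Gain or loss fitted against DMSO baseline.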

Test [2] in a line: ATG_M_32_CIS: Attagene CIS-FACTORIAL HepG2 Assay for M32 Transcription Factor (Internal Marker) (AID 2282949).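 Also: background control marker of the multiplexed CIS panel rather than a real target.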 Particulars: HepG2 Attagene cis-factorial M32 reporter, mRNA; actives raise or lower the signal. An outline of the steps:
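HepG2 transfectants (cis-regulated reporter transcription units) dosed 24 h. Reporter mRNA by RT-PCR plus CE, analysed as gain or loss relative to DMSO.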

The nature of test [3]: ATG_M_06_CIS: Attagene CIS-FACTORIAL HepG2 Assay for M06 Transcription Factor (Internal Marker) (AID 2282950). The settings on record: HepG2 Attagene CIS-FACTORIAL M06 internal marker reporter; actives raise or lower the signal. In a few lines: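 Steps: transfect HepG2 with multiplexed cis-element reporter constructs; dose chemical 24 h; extract RNA with DNase treatment; reverse-transcribe, PCR-amplify, 6-FAM label, HpaI digest; separate fragments by capillary electrophoresis. Activity fitted both directions versus DMSO.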

Test [4] deals with Heat shock factor protein 1 (Homo sapiens) (UniProt Q00613). The test is described as follows: ATG_HSE_CIS: Attagene CIS-FACTORIAL HepG2 Assay for human Heat Shock Transcription Factor 1 (HSE) (AID 2282953). The settings on record: HepG2 HSE cis-reporter, Attagene RNA transcription; actives raise or lower the signal. An outline of the steps:
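Cells were transfected with cis-element-driven reporter constructs, dosed for 24 h, then total RNA was reverse-transcribed and reporter cDNA amplified, FAM-labelled and digested with HpaI. Fragments were resolved by capillary electrophoresis; gain or loss was fitted against DMSO.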

Test [5] is described as follows: ATG_MRE_CIS: Attagene CIS-FACTORIAL HepG2 Assay for human Metal Responsive Element (MRE) (AID 2282954). Particulars: HepG2 MRE cis-reporter transcription, Attagene multiplex; actives raise or lower the signal. An outline of the steps:
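Endogenous MRE-dependent transcription read as reporter mRNA in transiently transfected human HepG2 cells at 24 h. RNA reverse-transcribed, PCR-amplified, labelled and resolved by capillary electrophoresis; gain or loss relative to DMSO.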

Test [6] is described as follows: ATG_PBREM_CIS: Attagene CIS-FACTORIAL HepG2 Assay for human Phenobarbital-responsive Enhancer Module (PBREM) (AID 2282955). The settings on record: HepG2 PBREM cis-reporter, Attagene multiplexed transcription; actives raise or lower the signal. In a few lines:
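Endogenous transcription factors in human liver HepG2 cells drive a PBREM cis-element reporter, whose transcript level after 24 h treatment is quantified by RT-PCR with capillary electrophoresis; activity fitted in both directions against DMSO.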

Test [7] in a line: ATG_PXRE_CIS: Attagene CIS-FACTORIAL HepG2 Assay for human Pregnane X Receptor Element (PXRE) (AID 2282957). The settings on record: HepG2 Attagene CIS-FACTORIAL PXRE reporter, mRNA; actives raise or lower the signal. An outline of the steps:
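Fluorescent capillary electrophoresis of amplified reporter cDNA gave the signal, collected 24 h after dosing HepG2 cells that held transfected cis-element reporter constructs.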

The nature of test [8]: ATG_PPRE_CIS: Attagene CIS-FACTORIAL HepG2 Assay for human Peroxisome Proliferator-activated Response Element (PPRE) (AID 2282958). The settings on record: HepG2 PPRE cis-element reporter, Attagene transcription factor profiling; actives raise or lower the signal. In a few lines:
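HepG2, transient MRTU transfection (cis promoter elements, endogenous TFs). 24 h dosing. RNA → oligo(dT) RT → PCR → 6-FAM primer extension → HpaI digest → CE. Bidirectional fit vs DMSO.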

A short description of test [9]: ATG_RORE_CIS: Attagene CIS-FACTORIAL HepG2 Assay for human RAR-related Orphan Receptor Element (RORE) (AID 2282959). Particulars: HepG2 Attagene cis-factorial RORE reporter, mRNA; actives raise or lower the signal. In a few lines: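 Transient MRTU transfection of human HepG2 liver cells (FuGene 6); 24 h compound exposure; TriZol RNA, oligo(dT) RT, PCR, FAM labeling, HpaI cut, CE fragment analysis. DMSO = negative control/baseline.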

Test [10] is described as follows: ATG_Sox_CIS: Attagene CIS-FACTORIAL HepG2 Assay for human SRY-box transcription factor (SOX) (AID 2282960). Particulars: HepG2 Attagene cis-factorial SOX reporter, mRNA; actives raise or lower the signal. An outline of the steps: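 Endogenous factor activity in human liver HepG2 cells carrying transfected cis-regulated reporter units. RNA taken 24 h post-dose, reverse-transcribed, PCR-amplified and sized by capillary electrophoresis. Gain or loss of signal fitted relative to DMSO.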

In test [11] the target is Transcription factor Sp1 (Homo sapiens) (UniProt P08047). The test is described as follows: ATG_Sp1_CIS: Attagene CIS-FACTORIAL HepG2 Assay for human Specificity Protein 1 (Sp1) (AID 2282961). Particulars: HepG2 Sp1 cis-reporter transcription, actives raise or lower the signal. In a few lines:
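Transient MRTU-transfected HepG2, 24 h compound exposure. Total RNA → oligo(dT) RT → PCR of reporter → 6-FAM primer extension → HpaI digest → CE. Endpoint fitted both directions vs DMSO.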

Test [12] is described as follows: ATG_SREBP_CIS: Attagene CIS-FACTORIAL HepG2 Assay for human Sterol Regulatory Element Binding (SREBP) (AID 2282962). Particulars: HepG2 Attagene cis-factorial SREBP reporter, mRNA; actives raise or lower the signal. In a few lines: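 Endogenous SREBP activity read as cis-element-driven reporter transcript in transiently transfected HepG2, 24 h post-dosing; quantified via RT-PCR plus capillary electrophoresis of fluorescent fragments. Gain or loss of signal fitted relative to DMSO baseline.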

Test [13] has as its target Signal transducer and activator of transcription 3 (Homo sapiens) (UniProt P40763). The test is described as follows: ATG_STAT3_CIS: Attagene CIS-FACTORIAL HepG2 Assay for human Signal Transducer and Activator of Transcription 3 (STAT3) (AID 2282963). Particulars: HepG2, Attagene cis-factorial STAT3 reporter transcription; actives raise or lower the signal. In a few lines: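 Readout is reporter transcript quantified by RT-PCR and capillary electrophoresis, with 6-FAM primer extension and HpaI digestion. Total RNA is taken 24 h after dosing transiently transfected HepG2 carrying cis-regulated reporter units. Bidirectional fit against DMSO.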

A short description of test [14]: ATG_TA_CIS: Attagene CIS-FACTORIAL HepG2 Assay for human TA Basal Promoter (AID 2282964). The settings on record: HepG2 Attagene CIS-factorial TA basal promoter reporter; actives raise or lower the signal. In a few lines: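 Steps: transfect HepG2 with MRTUs; dose 24 h; isolate RNA, DNase-treat, reverse-transcribe; PCR and FAM-label reporter cDNA; digest with HpaI 2h at 37 C; run capillary electrophoresis. Activity fitted both directions against DMSO.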

Test [15] can be described thus: ATG_TCF_b_cat_CIS: Attagene CIS-FACTORIAL HepG2 Assay for human T-Cell-Factor with beta-catenin (TCF/b-cat) (AID 2282965). The settings on record: HepG2 TCF/beta-catenin cis-reporter transcription, actives raise or lower the signal. In a few lines:
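Endogenous transcription factor activity is captured through cis-promoter reporter constructs transiently introduced into human HepG2 liver cells. Induced reporter mRNA is measured after 24 h and fitted bidirectionally relative to DMSO.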

Test [16] is described as follows: ATG_TAL_CIS: Attagene CIS-FACTORIAL HepG2 Assay for human TAL Basal Promoter (AID 2282966).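 Also: background control endpoint measuring basal TAL promoter reporter mRNA not a specific factor.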 The settings on record: HepG2 Attagene cis-factorial TAL promoter reporter; actives raise or lower the signal. In a few lines: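 Transiently transfected HepG2 (cis-regulated reporter units), 24 h treatment, mRNA read by fluorescent CE after RT-PCR; bidirectional fit, DMSO baseline.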

Test [17] addresses Hypoxia-inducible factor 1-alpha (Homo sapiens) (UniProt Q16665). In words: ATG_HIF1a_CIS: Attagene CIS-FACTORIAL HepG2 Assay for human Hypoxia Inducible Factor 1 (HIF1A) (AID 2282951). The settings on record: HepG2 Attagene cis-factorial HIF1a reporter transcription; actives raise or lower the signal. In a few lines:
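Transient MRTU transfection of human HepG2 liver cells, 24 h compound treatment, then total RNA isolation, oligo(dT) reverse transcription, PCR amplification, fluorescent labelling and capillary electrophoresis of reporter fragments. Gain or loss relative to DMSO.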

The target of test [18] is Paired box protein Pax-6 (Homo sapiens) (UniProt P26367). The test is described as follows: ATG_Pax6_CIS: Attagene CIS-FACTORIAL HepG2 Assay for human Paired Box 6 (PAX6) (AID 2282956). The settings on record: HepG2 CIS-FACTORIAL PAX6 reporter transcription, RNA readout; actives raise or lower the signal. An outline of the steps:
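Read-out is reporter transcript level, measured by RT-PCR with fluorescent primer extension and capillary electrophoresis after 24 h dosing of transfected HepG2 cells. Activity in either direction fitted relative to DMSO control.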

In test [19] the target is Hepatocyte nuclear factor 6 (Homo sapiens) (UniProt Q9UBC0). In words: ATG_HNF6_CIS: Attagene CIS-FACTORIAL HepG2 Assay for human Hepatocyte Nuclear Factor 6 (HNF6) (AID 2282952). The settings on record: HepG2 Attagene cis-factorial HNF6 reporter transcription; actives raise or lower the signal. In a few lines:
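Activity values derive from bidirectional fitting against DMSO of reporter mRNA levels, measured by capillary electrophoresis of labelled RT-PCR products from HepG2 cells exposed 24 h.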

This passage reports outcome and AC50 results from PubChem BioAssay (EPA / NIEHS).

As a reminder, the AC50 is the concentration giving half of the maximal activity seen.

Where a structure was tested more than once in an assay, its records may differ in their call. Activity calls are given as the source filed them. The calls were made as follows: active = hit-call score of the fitted dose curve at least 0.9, where 1 is the maximum; inactive = score below 0.9.

Transcription factor Sp1 (Homo sapiens), sequence (P08047 whole entry, looked up): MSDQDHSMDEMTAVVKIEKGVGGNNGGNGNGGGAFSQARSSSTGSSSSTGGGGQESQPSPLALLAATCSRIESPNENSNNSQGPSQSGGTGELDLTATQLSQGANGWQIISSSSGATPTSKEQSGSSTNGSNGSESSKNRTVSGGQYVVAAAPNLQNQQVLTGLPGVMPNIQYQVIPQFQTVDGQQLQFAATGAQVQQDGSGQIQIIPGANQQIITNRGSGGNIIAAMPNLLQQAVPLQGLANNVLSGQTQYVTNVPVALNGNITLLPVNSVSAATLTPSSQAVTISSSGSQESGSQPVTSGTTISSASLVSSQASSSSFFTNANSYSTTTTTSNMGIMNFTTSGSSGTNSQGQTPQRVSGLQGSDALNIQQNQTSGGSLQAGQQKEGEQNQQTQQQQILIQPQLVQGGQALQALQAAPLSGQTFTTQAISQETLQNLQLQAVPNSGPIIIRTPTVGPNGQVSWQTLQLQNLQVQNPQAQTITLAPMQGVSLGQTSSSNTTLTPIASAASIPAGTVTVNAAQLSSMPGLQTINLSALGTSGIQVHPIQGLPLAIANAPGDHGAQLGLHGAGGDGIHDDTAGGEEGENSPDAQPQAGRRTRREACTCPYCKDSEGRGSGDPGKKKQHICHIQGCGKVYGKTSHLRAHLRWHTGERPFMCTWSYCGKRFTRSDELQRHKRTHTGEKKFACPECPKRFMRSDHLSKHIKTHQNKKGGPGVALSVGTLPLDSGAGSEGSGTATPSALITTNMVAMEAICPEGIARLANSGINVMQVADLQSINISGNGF
Heat shock factor protein 1 (Homo sapiens), sequence (Q00613 whole entry, looked up, the tested form may be a part): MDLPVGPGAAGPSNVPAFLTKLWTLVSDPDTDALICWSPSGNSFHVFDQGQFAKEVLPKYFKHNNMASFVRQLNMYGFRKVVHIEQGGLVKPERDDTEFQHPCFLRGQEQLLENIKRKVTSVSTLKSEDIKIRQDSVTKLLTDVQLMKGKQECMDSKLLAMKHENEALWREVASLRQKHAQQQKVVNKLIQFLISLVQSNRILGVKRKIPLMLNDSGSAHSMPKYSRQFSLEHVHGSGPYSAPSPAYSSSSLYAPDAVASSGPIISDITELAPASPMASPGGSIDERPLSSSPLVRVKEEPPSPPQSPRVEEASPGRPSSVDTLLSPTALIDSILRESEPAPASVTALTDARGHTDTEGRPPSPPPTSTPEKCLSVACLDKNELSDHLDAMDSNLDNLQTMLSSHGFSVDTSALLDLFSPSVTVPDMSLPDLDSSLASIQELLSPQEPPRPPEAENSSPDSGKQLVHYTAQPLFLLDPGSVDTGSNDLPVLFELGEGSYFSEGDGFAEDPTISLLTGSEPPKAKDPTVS
Signal transducer and activator of transcription 3 (Homo sapiens), sequence (P40763 whole entry, looked up): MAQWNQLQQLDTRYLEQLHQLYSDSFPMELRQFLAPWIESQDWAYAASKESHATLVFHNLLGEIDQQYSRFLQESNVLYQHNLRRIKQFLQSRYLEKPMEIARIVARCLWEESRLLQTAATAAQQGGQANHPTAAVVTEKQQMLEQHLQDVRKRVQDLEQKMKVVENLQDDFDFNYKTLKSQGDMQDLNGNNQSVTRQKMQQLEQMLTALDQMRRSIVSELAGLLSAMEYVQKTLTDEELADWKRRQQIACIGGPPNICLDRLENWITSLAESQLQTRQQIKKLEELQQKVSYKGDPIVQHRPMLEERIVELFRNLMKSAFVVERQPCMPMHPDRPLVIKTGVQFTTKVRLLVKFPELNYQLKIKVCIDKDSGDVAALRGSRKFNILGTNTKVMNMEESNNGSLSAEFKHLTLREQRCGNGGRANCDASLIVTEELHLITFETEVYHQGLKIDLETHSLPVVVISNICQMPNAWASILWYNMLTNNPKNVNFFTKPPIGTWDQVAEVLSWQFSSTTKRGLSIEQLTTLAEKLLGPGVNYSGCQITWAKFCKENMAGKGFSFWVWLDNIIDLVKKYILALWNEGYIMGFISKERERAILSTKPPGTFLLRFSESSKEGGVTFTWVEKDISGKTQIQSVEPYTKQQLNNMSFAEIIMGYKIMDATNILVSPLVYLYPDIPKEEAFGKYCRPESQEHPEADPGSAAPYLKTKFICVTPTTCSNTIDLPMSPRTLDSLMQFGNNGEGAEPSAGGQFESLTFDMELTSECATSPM
Hypoxia-inducible factor 1-alpha (Homo sapiens), sequence (Q16665 whole entry, looked up, the tested form may be a part): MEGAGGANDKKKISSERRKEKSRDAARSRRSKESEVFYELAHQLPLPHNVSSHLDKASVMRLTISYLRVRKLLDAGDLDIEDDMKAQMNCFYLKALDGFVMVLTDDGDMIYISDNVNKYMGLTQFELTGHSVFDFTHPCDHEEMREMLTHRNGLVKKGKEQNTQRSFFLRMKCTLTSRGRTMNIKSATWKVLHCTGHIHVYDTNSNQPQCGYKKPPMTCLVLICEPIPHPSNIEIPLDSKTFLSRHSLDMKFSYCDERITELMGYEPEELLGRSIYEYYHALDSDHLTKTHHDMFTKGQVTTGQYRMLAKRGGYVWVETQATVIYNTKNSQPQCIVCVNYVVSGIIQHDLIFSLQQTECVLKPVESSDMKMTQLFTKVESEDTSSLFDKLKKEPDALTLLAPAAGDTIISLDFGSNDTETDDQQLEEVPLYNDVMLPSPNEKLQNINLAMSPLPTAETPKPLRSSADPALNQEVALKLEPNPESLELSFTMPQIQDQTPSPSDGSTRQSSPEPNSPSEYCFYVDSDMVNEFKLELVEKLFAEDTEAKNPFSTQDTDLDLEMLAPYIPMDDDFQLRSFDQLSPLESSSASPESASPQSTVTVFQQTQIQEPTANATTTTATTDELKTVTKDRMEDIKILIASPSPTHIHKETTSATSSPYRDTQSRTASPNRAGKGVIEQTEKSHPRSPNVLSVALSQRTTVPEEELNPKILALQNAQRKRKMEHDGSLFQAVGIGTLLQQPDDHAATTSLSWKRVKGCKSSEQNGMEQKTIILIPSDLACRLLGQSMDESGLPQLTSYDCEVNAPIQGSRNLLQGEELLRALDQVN
Hepatocyte nuclear factor 6 (Homo sapiens), sequence (Q9UBC0 whole entry, looked up): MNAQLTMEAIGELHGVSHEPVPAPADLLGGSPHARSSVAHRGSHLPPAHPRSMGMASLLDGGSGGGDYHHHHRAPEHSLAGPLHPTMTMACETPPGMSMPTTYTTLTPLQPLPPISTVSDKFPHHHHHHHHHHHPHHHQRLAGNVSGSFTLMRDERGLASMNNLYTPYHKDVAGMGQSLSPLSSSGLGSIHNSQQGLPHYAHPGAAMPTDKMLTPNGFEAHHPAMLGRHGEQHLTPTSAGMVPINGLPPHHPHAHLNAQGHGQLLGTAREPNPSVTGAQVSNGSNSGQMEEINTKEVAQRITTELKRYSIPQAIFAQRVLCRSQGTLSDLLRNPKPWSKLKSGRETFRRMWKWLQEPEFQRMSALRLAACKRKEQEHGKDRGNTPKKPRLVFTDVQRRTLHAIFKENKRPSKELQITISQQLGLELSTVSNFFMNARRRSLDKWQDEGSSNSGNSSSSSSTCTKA
Paired box protein Pax-6 (Homo sapiens), sequence (P26367 whole entry, looked up): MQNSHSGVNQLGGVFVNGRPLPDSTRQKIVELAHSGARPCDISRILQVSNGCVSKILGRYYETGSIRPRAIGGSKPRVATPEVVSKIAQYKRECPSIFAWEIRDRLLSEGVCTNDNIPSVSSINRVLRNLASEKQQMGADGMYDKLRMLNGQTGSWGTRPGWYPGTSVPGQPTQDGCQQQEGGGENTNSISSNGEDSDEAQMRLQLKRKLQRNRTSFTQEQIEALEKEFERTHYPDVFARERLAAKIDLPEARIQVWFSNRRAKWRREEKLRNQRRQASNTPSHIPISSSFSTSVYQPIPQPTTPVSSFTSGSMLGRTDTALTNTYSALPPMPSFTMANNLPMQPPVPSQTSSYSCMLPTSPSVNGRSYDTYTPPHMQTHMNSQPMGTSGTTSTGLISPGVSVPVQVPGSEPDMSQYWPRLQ

Turning to `O=C(N[C@H](CO)[C@H](O)c1ccc([N+](=O)[O-])cc1)C(Cl)Cl`, the molecule was called inactive in [1], in [2], in test [3], in test [4], in [5] and in test [6]. The outcome in test [7], in test [8], in [9], in test [10], in test [11] and in [12] was inactive. The outcome in test [13], in test [14], in test [15] and in test [16] was inactive. Besides, the concentration at half-maximal activity (AC50) in test [7] is 69.7 µM (active) [middle of 4 runs].

Turning to `Cn1cc[nH]c1=S`, the result in test [1], in [2], in [3], in test [5], in test [6] and in [7] was inactive. The result in test [8], in test [9], in test [10], in [11], in test [12] and in [13] was inactive. Moreover, the molecule was classed as inactive in [15] and in test [16].

`Cc1ncc([C@@H](CCCCCCc2ccc3c(n2)NCCC3)CC(=O)O)cn1`: the molecule was called inactive in test [1], in test [2], in test [3], in test [17], in [5] and in test [18]. Further, the call in [8], in test [9], in [10], in test [11], in test [12] and in [13] was inactive. The molecule was called inactive in test [14], in test [15] and in test [16]. The concentration at half-maximal activity (AC50) in test [7] is 27.6 µM (active).

Take `CCOC(N)=O`: the molecule was classed as inactive in test [1], in test [2], in test [3], in test [17], in test [19] and in test [5]. Moreover, the outcome in test [7], in test [9], in test [10], in test [11], in test [12] and in test [13] was inactive. For the same molecule, the molecule was called inactive in test [14], in test [15] and in test [16].
